Data published in PubChem BioAssay (NCI).
Compounds without any hit were thinned out: in the full panel of roughly 83,000, 20% have a hit.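 Step 1: grow cells in 96-well plates. Step 2: add test compound at a single concentration. Step 3: incubate 48 h. Step 4: record percent growth.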 Calls of active or inactive are those of the source. How the source made its calls: active means growth percent below 10; inactive means the rest.

system: SF-295 CNS; assay: NCI-60 one-dose screen, 48 h (100 = growth as untreated, 0 = no growth, -100 = all killed); conditions: 10 µM unless noted

Question: For `Cc1ccc(Cn2c(O)c(N=NC(=O)c3ccc(S(N)(=O)=O)cc3)c3ccccc32)cc1`, which growth is on record?
Answer: 101% (inactive)

Question: With `CC[C@]12C=CCN3CC[C@@]4(c5ccc(OC)cc5N(C)[C@H]4[C@@](O)(C(=O)OC)[C@@H]1OC(=O)CCC(=O)O[C@H]1CC[C@H]4[C@@H]5CCC6=CC(=O)CC[C@@H]6[C@H]5CC[C@]14C)[C@@H]32` as the molecule, how does the growth read?
Answer: 4.5% [100 µM] (active)

Question: How did the growth turn out when `CCC(Br)(CC)C(=O)c1ccc(OCC(=O)O)c(Cl)c1Cl` was run?
Answer: 81.6% (inactive)

Question: `Oc1c(CNCCNCc2cc(Cl)cc(Cc3ccccc3)c2O)cc(Cl)cc1Cc1ccccc1` was tested. Which growth did it give?
Answer: 0.247% (active)

Question: `CCc1ccc(-c2ccc(COc3ccc(CC4SC(=O)NC4=O)cc3)cc2)cc1` (stereo not given) was tested. Which growth did it give?
Answer: 75.8% (inactive)

Question: Which growth does the source give for `Cn1cc(-c2noc(-c3cn(C)c4ncc(F)cc34)n2)c2ccccc21` here?
Answer: 49.6% (inactive)

Question: How did the growth turn out when `Clc1ccc2nc(-c3ccc(-c4ccc(/C=N/NC5=NCCN5)cc4)s3)cn2c1` was run?
Answer: 97.2% (inactive)

Question: For `CC(C)CCSc1nc(N)nc2nc[nH]c12`, which growth is on record?
Answer: 132% (inactive)

system: SF-539 CNS; assay: as above; conditions: 10 µM unless noted

Question: With `O=C(COc1cccc(/C=C2\Oc3ccccc3C2=O)c1)c1ccc([N+](=O)[O-])cc1` as the molecule, how does the growth read?
Answer: 97.4% (inactive)

Question: For `CC[C@]12C=CCN3CC[C@@]4(c5ccc(OC)cc5N(C)[C@H]4[C@@](O)(C(=O)OC)[C@@H]1OC(=O)CCC(=O)N[C@H](Cc1c[nH]c4ccccc14)C(=O)OC)[C@@H]32`, which growth is on record?
Answer: -57.1% [100 µM] (active)

Question: With `C=C(C)[C@@H]1CC[C@]2(C(N)=O)CC[C@]3(C)[C@H](CC[C@@H]4[C@@]5(C)C/C(=C/c6cccnc6)[C@H](O)C(C)(C)[C@@H]5CC[C@]43C)[C@@H]12` as the molecule, how does the growth read?
Answer: 25.1% [100 µM] (inactive)

Question: For `CSc1nc2sc3cc(Cl)c(Cl)cc3n2c(=N)c1C#N`, which growth is on record?
Answer: 91.3% (inactive)

Question: Which growth does the source give for `COc1ccc(/C=C2\N=C(Nc3ccccc3)N(NC(=O)c3ccccn3)C2=O)cc1` here?
Answer: 98.3% (inactive)

Question: How did the growth turn out when `O=C(NCCCNC(=O)OCc1ccc2cccc(O)c2n1)OCc1ccc2cccc(O)c2n1` was run?
Answer: 35.1% (inactive)

Question: Which growth does the source give for `COc1cc(C(=O)/C=C/c2c(-c3ccc(F)cc3)nc3sccn23)cc(OC)c1OC` here?
Answer: -57.9% (active)

Question: With `CCCCCCCCCCCCNC(=S)N/N=C/c1ccccc1O` as the molecule, how does the growth read?
Answer: 85.4% (inactive)

Question: `CCCc1cc2cc(-n3nc(C)c4c3CC(C)(C)CC4=O)cc(NC3CCSCC3)c2c(=O)[nH]1` was tested. Which growth did it give?
Answer: 75.4% (inactive)

Question: For `COc1ccc(-c2cc(-c3ccc(OC)c(OC)c3)nc(SCCCCCC(=O)NO)n2)cc1`, which growth is on record?
Answer: 55.4% (inactive)

Question: For `CCC(C)[C@H](NC(=O)NC(=O)NC(=O)CI)C(=O)OC` (stereo not given in full), which growth is on record?
Answer: 91.5% (inactive)

Question: How did the growth turn out when `CCN(CC)c1ccc(/C=C/c2ccc3cc(C)ccc3[n+]2CC)cc1` was run?
Answer: 11.5% (inactive)

Question: How did the growth turn out when `N/C(=N\c1nc2ccccc2[nH]1)NC(=O)Cc1cccc2ccccc12` was run?
Answer: 91.3% (inactive)

Question: `CC1(C)CC[C@]2(C(N)=O)CC[C@]3(C)C(=CC[C@@H]4[C@@]5(C)C/C(=C/c6ccncc6)C(=O)C(C)(C)[C@@H]5CC[C@]43C)[C@@H]2C1` was tested. Which growth did it give?
Answer: -68.1% [100 µM] (active)

Question: With `Cc1ccc(C2=C/C(=C/c3ccc(Br)cc3)C(=O)N2CCc2ccc(S(N)(=O)=O)cc2)cc1` as the molecule, how does the growth read?
Answer: 97.4% (inactive)

Question: Which growth does the source give for `Cc1ccc(NCCN2CCCCC2)c2c(=O)c3ccccc3sc12` here?
Answer: 32.3% (inactive)

Question: `CC1(C)CC(=O)c2c(ccc(C(=O)C[C@@H](N)CO)c2N)O1` was tested. Which growth did it give?
Answer: -3.9% (active)

Question: How did the growth turn out when `CCCCC1COc2cccc3c2N1C=C/C3=C\C(=O)n1ccc2ccccc21` (stereo not given) was run?
Answer: 97.2% (inactive)

Question: `CC(C)CSc1ncnc2nc[nH]c12` was tested. Which growth did it give?
Answer: 88.4% (inactive)

Question: With `CC1(C)CC[C@]2(C(=O)O)CC[C@]3(C)C(=CC[C@@H]4[C@@]5(C)C/C(=C/c6cccnc6)[C@H](O)C(C)(C)[C@@H]5CC[C@]43C)[C@@H]2C1` as the molecule, how does the growth read?
Answer: -26.8% [100 µM] (active)

Question: With `COc1ccc(C=C2c3ccccc3-c3ccccc32)cc1` as the molecule, how does the growth read?
Answer: 43.7% (inactive)

Question: For `C#C[C@]1(O)CC[C@H]2[C@@H]3CC=C4c5nc(Nc6ccc(OC)cc6OC)sc5CC[C@]4(C)[C@H]3CC[C@@]21C`, which growth is on record?
Answer: -59.5% (active)

Question: Which growth does the source give for `CCOC(=O)c1nn(C2CCCCO2)c2ccc(NC(=O)CSc3nc4ccccc4c(=O)[nH]3)cc12` (stereo not given) here?
Answer: 82.4% (inactive)

Question: `O=c1[nH]cnc2c1ccn2C1OC(CO)C(O)C1O` (stereo not given) was tested. Which growth did it give?
Answer: 80.4% (inactive)

Question: Which growth does the source give for `CCOC(=O)C(=Cc1ccccc1[N+](=O)[O-])C(=O)OCC` here?
Answer: -15.5% (active)

Question: Which growth does the source give for `Cc1cc(C)c(S(=O)(=O)/N=c2/n(-c3ccccc3)nc3n2CCN3C2=NCCN2)c(C)c1` here?
Answer: 88.8% (inactive)

Question: `COC(=O)c1cc2c(=O)[nH]cc3c2c(n1)CCC3` was tested. Which growth did it give?
Answer: 97.3% (inactive)

Question: How did the growth turn out when `Cn1cc(-c2noc(C(=O)c3cn(C)c4ncccc34)n2)c2ccccc21` was run?
Answer: 90.2% (inactive)

Question: For `O=c1cc(-c2ccccc2)oc2cc(OCc3cn(Cc4ccc(F)cc4)nn3)cc(O)c12`, which growth is on record?
Answer: 1.1% [100 µM] (active)

Question: With `Cc1ccc(Cn2c(O)c(N=NC(=O)c3ccc(S(N)(=O)=O)cc3)c3ccccc32)cc1` as the molecule, how does the growth read?
Answer: 108% (inactive)

Question: For `CC[C@]12C=CCN3CC[C@@]4(c5ccc(OC)cc5N(C)[C@H]4[C@@](O)(C(=O)OC)[C@@H]1OC(=O)CCC(=O)O[C@H]1CC[C@H]4[C@@H]5CCC6=CC(=O)CC[C@@H]6[C@H]5CC[C@]14C)[C@@H]32`, which growth is on record?
Answer: -40.4% [100 µM] (active)

Question: With `CCC(Br)(CC)C(=O)c1ccc(OCC(=O)O)c(Cl)c1Cl` as the molecule, how does the growth read?
Answer: 96.9% (inactive)

Question: How did the growth turn out when `Oc1c(CNCCNCc2cc(Cl)cc(Cc3ccccc3)c2O)cc(Cl)cc1Cc1ccccc1` was run?
Answer: 2.22% (active)

Question: With `CCc1ccc(-c2ccc(COc3ccc(CC4SC(=O)NC4=O)cc3)cc2)cc1` (stereo not given) as the molecule, how does the growth read?
Answer: 77% (inactive)

Question: Which growth does the source give for `Cn1cc(-c2noc(-c3cn(C)c4ncc(F)cc34)n2)c2ccccc21` here?
Answer: 75.2% (inactive)

Question: With `Clc1ccc2nc(-c3ccc(-c4ccc(/C=N/NC5=NCCN5)cc4)s3)cn2c1` as the molecule, how does the growth read?
Answer: 83.1% (inactive)

Question: How did the growth turn out when `CC(C)CCSc1nc(N)nc2nc[nH]c12` was run?
Answer: 87.4% (inactive)
